# The campaign covered roughly 330,000 compounds. About 1,900 (0.58%) were called active. Not shown: some 4% with an inconclusive outcome. Only a sample is shown. Entries with a potency or affinity are not part of this list. Unmarked numbers belong to inactive results. Rule as the data show it: inconclusive = inhibition above about 70% without an active follow-up result; inactive = below that.
# Assay: M. tuberculosis growth inhibition, HTS (AID 449762);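 also: bacterial growth assessed after seven days of incubation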
# Conditions: M. tuberculosis H37Rv growth inhibition, 7H9 media; at 25 µM; stronger effect = higher value
row,Structure (SMILES),inhibition [%]
1,COc1ccc(-c2nnn(CC(=O)NC(=O)NC3CCCCC3)n2)cc1OC,-0.345
2,O=C(Cn1nnc(-c2cccs2)n1)OC1CCCCC1,4.15
3,O=C(NC(=S)NC1CCS(=O)(=O)C1)c1ccccc1 (stereo not given),-12
4,Cc1c(C(=O)N2CCC3(CC2)OCCO3)sc2ncnc(N3CCc4ccccc4C3)c12,-0.89
5,CC(C)CCn1nnnc1C(c1ccccc1)N1CCN(C)CC1 (stereo not given),5.26
6,O=C(CNS(=O)(=O)c1cccs1)N1CCN(c2ccccn2)CC1,4.15
7,CCOC(=O)N1CCN(C(=O)C2CCN(c3nnc(-n4cccc4)s3)CC2)CC1,-4.54
8,O=C(C1CCN(c2nnc(-n3cccc3)s2)CC1)N1CCOCC1,-4.62
9,CC1=NN(C(N)=S)C(=O)C1N=Nc1ccc(S(N)(=O)=O)cc1 (stereo not given),0.37
10,CC1=NN(C(N)=S)C(=O)C1N=Nc1ccc(Br)cc1 (stereo not given),58.6
11,Cc1ccc(S(=O)(=O)Nc2ccc3ccccc3n2)cc1,0.36
12,COc1ccccc1-c1cc2nc(C)c(CCC(=O)NC(C)CCc3ccco3)c(C)n2n1 (stereo not given),2.39
13,Cc1nc2cc(-c3cccc(F)c3)nn2c(C)c1CCC(=O)NC(C)CCc1ccco1 (stereo not given),-9.87
14,O=c1cc(O)nc(SCc2ccc(Cl)cc2)[nH]1,-0.2
15,COc1cc(-c2nnc(CSc3nnc(N)s3)o2)cc(OC)c1OC,-0.69
16,Cc1nc(-n2nnc3ccccc32)c2c3c(sc2n1)CCCC3,4.15
17,CCCc1cc(=O)n2[nH]c(C)c(-c3ccc(OC)cc3)c2n1,35.8
18,Cc1cc(=O)n2[nH]c(C)c(-c3ccc(Cl)cc3)c2n1,-1.1
19,Cc1cc(NC(=O)Cn2nnc(-c3ccccc3NC(=O)c3ccccc3F)n2)no1,-4.78
20,CCOC(=O)c1cnc(Nc2nc3ccccc3o2)nc1CSc1ncccn1,0.71

row,Structure (SMILES),inhibition [%]
1,CCCc1nc(Nc2nc3ccccc3o2)nc(C)c1C(=O)OCC,-21.6
2,Cc1nnc(SCC(=O)N(Cc2ccccc2)C(C)(C)C)[nH]c1=O,3.28
3,O=C1c2ccccc2C(=O)N1Cc1ccc2c(c1)OCO2,4.9
4,CC(C(=O)NC1CCCC1)N1C(=O)c2cccc3cccc1c23 (stereo not given),-3.8
5,CCOC(=O)c1cnc(-n2nc(C)cc2C)nc1Nc1ccc(O)cc1,-2.03
6,CCOC(=O)c1cnc(-n2nc(C)cc2C)nc1Nc1cccc(C(=O)O)c1,19.4
7,COc1ccc(CN2CCn3ncc(C(=O)Nc4cccc(C)c4)c3C2=O)cc1,3.51
8,COc1ccc(C(CNC(=O)C2CC2)N(C)C)cc1 (stereo not given),-15.1
9,CCSc1nnc(C)n1-c1ccc(C(=O)O)cc1,-3.32
10,CCc1ccc(OCC(=O)Nc2ccc(-c3nc4ccccc4o3)c(O)c2)cc1,-3.85
11,O=C1c2ccc(-c3nc4ccccc4o3)cc2C(=O)N1Cc1cccnc1,6.12
12,CC(C)NC(=O)c1ccc(-n2c(=S)[nH]c3ccccc3c2=O)cc1,-2.47
13,CCN(CC)S(=O)(=O)c1ccc(N2CCCC2)c(NC(=O)c2nn(C)c(=O)c3ccccc23)c1,-4.45
14,CCN(CC)S(=O)(=O)c1ccc2[nH]cc(C(=O)NCCc3ccccc3)c(=O)c2c1,4.1
15,CCN(CC)S(=O)(=O)c1ccc2[nH]cc(C(=O)NCCN3CCCCCC3)c(=O)c2c1,-8.55
16,CCN(C(=O)c1cc(Cl)ccc1OC)c1ccccc1,-7.73
17,CCOC(=O)C1=C(C)C(c2cccc(Oc3ccccc3)c2)NC(=S)N1 (stereo not given),10.7
18,COc1ccc(-c2csc(NS(=O)(=O)c3ccc([N+](=O)[O-])cc3)n2)cc1,1.1
19,COc1ccc(-c2nc(-c3ccccn3)ncc2S(C)(=O)=O)cc1,-1.3
20,Cc1ccc(-n2c3nc(=O)n(C)c(=O)c-3cc3ccccc32)cc1,10.4

row,Structure (SMILES),inhibition [%]
1,c1ccc(-c2nccc(-c3ccco3)n2)nc1,58.2
2,Cc1ccccc1-n1c2nc(=O)n(C)c(=O)c-2cc2ccccc21,0.96
3,Cc1ccc(NC(=O)CSc2nc(=O)n(CCN3CCOCC3)c3c2CCCC3)cc1,-2.61
4,CCCS(=O)(=O)N1CCC(C(=O)NCCc2ccccc2)CC1,4.73
5,CCc1cc(/C(Cc2ccccn2)=N\O)c(O)cc1O,-0.69
6,CCc1cc(C(=O)Cc2ccccn2)c(O)cc1O,-1.89
7,CC(/C=C/c1ccc(C)o1)=C\C(=O)O,8.65
8,CC(/C=C\c1ccccc1)=C/C(=O)O,-1.86
9,N#CC(C(=O)O)=C1CCCC1,-4.52
10,COc1ccc(COc2cc(-c3cccc(OC)c3)nc3ccc(NC(=O)c4ccc(Cl)cc4)cc23)cc1,56.2
11,COc1ccc(COc2cc(-c3cccc(OC)c3)nc3ccc(NC(=O)c4ccc(N(C)C)cc4)cc23)cc1,-16.9
12,O=C(NC1CCN(S(=O)(=O)c2ccccc2F)CC1)c1ccco1,-8.86
13,COc1cccc(NC(=O)CN(C)C(=O)C2CC3C=CC2C3)c1 (stereo not given),0.94
14,CCN(c1ccccc1)S(=O)(=O)c1ccc(Cl)c(NC(=O)CNCc2ccccc2OC)c1,-4.74
15,NS(=O)(=O)c1cccc(NC(=O)COc2ccc([N+](=O)[O-])cc2)c1,-1.48
16,O=C(NCc1ccc(F)cc1)C1(S(=O)(=O)c2ccc(Cl)cc2)CC1,-0.39
17,COc1ccccc1/C=C1\N=C(C(C)(C)C)OC1=O,7.56
18,CN(C)c1ccc(C=C2C(=O)OC(C)(C(C)(C)C)OC2=O)cc1 (stereo not given),0.2
19,CC(C)Cn1c(NCCN(C)C)nc2c1c(=O)[nH]c(=O)n2C,-4.76
20,CCNc1nc2c(c(=O)[nH]c(=O)n2C)n1CC(C)C,-9.92

# Reference: PubChem BioAssay AID449762 (Southern Research Specialized Biocontainment Screening …, 2010)
